Molecules are shown by their SMILES. Active and inactive are the calls of the source.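 The calls were made as follows, unless noted: active = fluorescence slope higher than the sample average by over 3 SD (cut at about -0.22 in these data, passing the limit was not always enough); inactive = the rest.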

Experimental findings from PubChem BioAssay are described below.

System in one experiment: not listed separately
Briefly: inhibitors of E-selectin induction by TNFa, primary screen, imaging, HUVEC, immunofluorescence, MLSMR starter and 10KST1 sets (AID 487;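 active = visually confirmed hit in the image check and inhibition above 20%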;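 as to inhibition: signal is fraction of cell area covered by stained E-selectin grains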;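 as to nuclei count: 100% = median nuclei count of all wells on the same plate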). The conditions noted are these: HUVEC TNFalpha-induced E-selectin immunofluorescence imaging, at 2 µM; inhibition: stronger effect = higher value; nuclei count: measured here: cell number, toxicity.
As usually defined, the inhibition is the change of the read-out against control, counted positive when it falls. Consider `CCS(=O)(=O)N1CCC(C(=O)NC2CCCCCCC2)CC1`, for which the inhibition is -113% (inactive) and the nuclei count was 128%. On the same counts, the results for `Cc1occc1C(=O)Nc1nnc(C2CCCCC2)s1` are 14% (inactive) and 106%. For `NC(=O)c1ccccc1NC(=O)CN1CCOCC1`, in that order: -46.9% (inactive) and 105%.

In the case of `CCOC(=O)C(CC)n1nc(C)n2c(cc3sccc32)c1=O` (centres undefined), the inhibition was -25.8% (inactive) and the nuclei count was determined as 122%. On the same counts, the results for `Cc1ccc(-c2noc(CCC(=O)N3CCN(c4cccc(C(F)(F)F)c4)CC3)n2)cc1` are -36.9% (inactive) and 111%. `Cc1cc(Br)ccc1NC(=O)CNC(=O)CSc1n[nH]c(N)n1`: the inhibition is -25.1% (inactive) and the nuclei count was found to be 115%. For `O=C(C1CCCN(S(=O)(=O)c2cnc[nH]2)C1)N1CCN(c2ccc(Cl)cc2)CC1` (centres undefined), the inhibition was -71.3% (inactive) and the nuclei count turned out to be 123%. Turning to `Cc1ccc(CCSCC(=O)O)cn1`, the nuclei count amounted to 83.6% and the inhibition is 10.4% (inactive).

For the molecule `CCCc1nnc(NC(=O)CCC(=O)N2CCN(CCOc3ccc(C)cc3)CC2)s1`, the nuclei count turned out to be 81.8% and the inhibition is -2.3% (inactive). For `CN1CCC(NC(=O)c2cccs2)CC1`, in that order: 112% and -16.6% (inactive).

The target of another experiment is Voltage-gated potassium channel subunit beta-2 (Rattus norvegicus) (UniProt P62483). Kind of experiment: KvBeta enzyme negative modulators, primary screen, biochemical, NADPH fluorescence (AID 622).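 Also: slope of raw intensity against log time taken from 70 to 1610 s.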 The conditions noted are these: recombinant KvBeta, 4-cyanobenzaldehyde reduction, at 10 µM, stronger effect = higher value.
Voltage-gated potassium channel subunit beta-2 (Rattus norvegicus), sequence (P62483 whole entry, looked up): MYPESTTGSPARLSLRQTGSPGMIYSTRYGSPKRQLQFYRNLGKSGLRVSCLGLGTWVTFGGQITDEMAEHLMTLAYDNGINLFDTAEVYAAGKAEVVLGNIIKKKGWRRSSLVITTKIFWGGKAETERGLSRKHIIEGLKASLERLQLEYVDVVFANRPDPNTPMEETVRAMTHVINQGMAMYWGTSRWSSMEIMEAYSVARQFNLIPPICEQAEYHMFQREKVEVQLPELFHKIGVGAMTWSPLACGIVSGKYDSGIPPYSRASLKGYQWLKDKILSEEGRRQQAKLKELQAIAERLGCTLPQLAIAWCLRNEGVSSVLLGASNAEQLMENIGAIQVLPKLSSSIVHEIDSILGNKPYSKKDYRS
In the case of `CC(C)(C)NC(=O)CSc1nnc(-c2ccccn2)n1-c1ccccc1`, the fluorescence slope is -0.587 (inactive). Same read-out and setting: then `O=C(COC(=O)c1cncc(Br)c1)NCCC1=CCCCC1`, with -0.338 (inactive).

On to `COc1ccc(S(=O)(=O)Nc2ccccc2OC)cc1C`, for which the fluorescence slope was -0.459 (inactive).

Take `Nc1nc2n(n1)C(c1cccc(Br)c1)CC(c1ccc(F)cc1)N2` (centres undefined): the fluorescence slope is -0.608 (inactive). On the same count and under the same terms, then `O=C(NC1CCCCC1)N(Cc1ccccc1)Cc1ccco1`, with -0.4 (inactive); and `O=C(O)CCn1[nH]c(=O)ccc1=O`, with -0.562 (inactive).

Consider `COc1ccc(C(=O)Nc2ccccc2C(=O)NCCN2CCOCC2)cc1`, for which the fluorescence slope is -0.429 (inactive). Still for that read-out and setting: then `CCc1ccccc1NC(=O)CCc1nc(-c2ccc(C)cc2)no1`, with -0.299 (inactive). Still for that read-out and setting: with `Cc1cc(NS(=O)(=O)c2ccc(NC(=O)Nc3ccc4c(c3)OCO4)cc2)no1` the figure was -0.393 (inactive). Take `CCOC(=O)c1ccc(NC(=O)CSCc2ccco2)cc1`: the fluorescence slope is -0.471 (inactive). `Cc1cc(NC(=O)CSc2nccn2-c2ccc(F)cc2)no1`: the fluorescence slope was -0.6 (inactive).

Regarding `O=C(COC(=O)C1CC1)c1c[nH]c2ccccc12`, the fluorescence slope was -0.587 (inactive). Still for that read-out and setting: with `O=C(CCS(=O)(=O)c1cccc2nonc12)Nc1cccc2c1CCCC2` the figure was -0.547 (inactive); with `COc1cccc(NC(=O)N(Cc2ccco2)C(C)c2cccs2)c1` (centres undefined), -0.469 (inactive). Still for that read-out and setting: then `Cc1csc2ncc(C(=O)N3CCc4ccccc43)c(=O)n12`, with -0.551 (inactive); and `c1ccc(-c2ccccc2OCCn2cncn2)cc1`, with -0.485 (inactive).

Regarding `COc1ccc(NC(=O)CN(c2ccc(C)cc2)S(C)(=O)=O)c(OC)c1`, the fluorescence slope was -0.392 (inactive). Still for that read-out and setting: with `O=C(OCC(=O)N1CCCC1)c1ccccc1OCc1ccccc1` the figure was -0.505 (inactive).

Regarding `Cc1cc(NS(=O)(=O)c2ccc(NC(=O)COc3ccccc3C(C)C)cc2)no1`, the fluorescence slope is -0.555 (inactive).

For the molecule `CCN(CC)c1ccc(NC(=O)CN2CCN(CC(=O)Nc3ccccc3F)CC2)cc1`, the fluorescence slope was -0.413 (inactive). Still for that read-out and setting: then `COc1cc2[nH]c(=O)c(C(=O)NCCCN3CCCCC3)c(O)c2cc1OC`, with -0.583 (inactive); and `Cn1c(NC(=O)c2ccccc2NC(=O)C(C)(C)C)nc2ccccc21`, with -0.163 (active); and `O=c1[nH]c2sc3c(c2c2nncn12)CCCC3`, with -0.499 (inactive). The same measure, in the same setting: then `Cc1nnc(SCC(=O)NCCN2C(=O)CSC2=O)s1`, with -0.606 (inactive); and `Cc1ccc(-c2nn(C)c(=O)c3ccccc23)cc1S(=O)(=O)NCCN1CCOCC1`, with -0.468 (inactive); and `COc1cccc(Oc2cn[nH]c2-c2ccc(O)cc2O)c1`, with -0.453 (inactive). `COc1ccc(CCNC(=O)CCN2C(=O)C3CC=CCC3C2=O)cc1OC` (centres undefined): the fluorescence slope is -0.605 (inactive).

As to `c1ccc(-c2nnc(-c3ccco3)n2-c2ccccc2)cc1`, the fluorescence slope is -0.47 (inactive). The same measure, in the same setting: then `CCCCCCC1/C(=N/O)CCC1C(=O)OC` (centres undefined), with -0.614 (inactive); and `CCOc1ccc2[nH]c(=O)c(C(c3nnnn3Cc3ccco3)N3CCC(C)CC3)cc2c1` (centres undefined), with -0.539 (inactive); and `CCS(=O)(=O)N1CCC(C(=O)NC2CCCCCCC2)CC1`, with -0.378 (inactive). For `Cc1occc1C(=O)Nc1nnc(C2CCCCC2)s1`, the fluorescence slope was -0.526 (inactive). On the same count and under the same terms, with `NC(=O)c1ccccc1NC(=O)CN1CCOCC1` the figure was -0.492 (inactive).

Take `CCOC(=O)C(CC)n1nc(C)n2c(cc3sccc32)c1=O` (centres undefined): the fluorescence slope was -0.567 (inactive).
